This is an account of results in the supplement of paper PMC13094657.

The subject of test [1] is MDA-MB-231. Description: cell viability relative to vehicle unstimulated control (fraction); higher = more viable cells. The following applies: pre-treatment time: 18 h then 24 h IFNg/TNF.
Test [2] concerns MDA-MB-231. Put plainly: kynurenine production, fold change vs DMSO IFNg/TNF control; higher = more kynurenine produced (less inhibition). To be noted: pre-treatment time: 18 h then 24 h IFNg/TNF. In short, it runs like this: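 Fold change over cytokine-stimulated vehicle wells on the same plate is the measure used for kynurenine production, averaged across duplicate plates in the first screening round. MDA-MB-231 cells, seeded 24 h beforehand at 7 × 10^4/well in 96-well plates, were pre-treated 18 h with each natural product in 0.1% DMSO and stimulated 24 h at 37°C with IFNγ (1 U/ml) and TNF (6.25 ng/ml). Supernatants were read at 492 nm following trichloroacetic acid and p-dimethylaminobenzaldehyde treatment, against 0–100 μM standards.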

Where a name gives a salt, the structure may show the parent alone. ± gives the standard deviation of the averaged measurements.
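Throughout, for cell viability relative to vehicle unstimulated control: viability of the cells left after supernatant collection, read with Deep Blue dye added for 4 h, as absorbance at 570 nm minus 600 nm.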

On to `C=C1CC[C@@H]2[C@](C)(CO[C@@H]3O[C@H](CO)[C@@H](O)[C@H](O)[C@H]3O)CCC[C@@]2(C)[C@@H]1CCC1=CCOC1=O` [Neoandrographolide] (compound dose: 10 uM), for which the cell viability in the test with MDA-MB-231 [1] is 0.953 ± 0.034. For the same compound, the kynurenine production with MDA-MB-231 [2] amounted to 0.893 ± 0.012.
Take `CC1=C2[C@@H](OC1=O)[C@H](O)[C@]13[C@H]4C[C@@H](C(C)(C)C)[C@]15[C@@H](OC(=O)[C@@H]5O)O[C@@]23C(=O)O4` [Ginkgolide K] (compound dose: 10 uM): in the test on MDA-MB-231 [1], the cell viability came to 0.996 ± 0.15. Moreover, the kynurenine production in the test on MDA-MB-231 [2] is 0.988 ± 0.29.
For `CC1=CCC2CC1C2(C)C` (stereo not drawn) [(+)-α-pinene] (compound dose: 10 uM), in that order: 0.9918 ± 0.0024 and 0.97 ± 0.036.
For `CCOC(=O)/C=C/c1ccccc1` [Ethyl cinnamate] (compound dose: 10 uM), the cell viability in the test with MDA-MB-231 [1] came out at 0.988 ± 0.085. Further, in the test with MDA-MB-231 [2], the kynurenine production is 1.14 ± 0.11.
As for `CC1=CC[C@@](O)(C(C)C)CC1` [Terpinen-4-ol] (compound dose: 10 uM), in the test with MDA-MB-231 [1], the cell viability worked out at 1.12 ± 0.0039. In addition, the kynurenine production with MDA-MB-231 [2] is 0.984 ± 0.17.
`C/C1=C\CC[C@]23O[C@H]2[C@@H](OC3=O)c2c(C)coc2C1` [Linderane] (compound dose: 10 uM): the cell viability in the test with MDA-MB-231 [1] stood at 0.985 ± 0.032. The kynurenine production in the test on MDA-MB-231 [2] turned out to be 0.942 ± 0.096.
The matching figures for `O[C@H]1[C@H]2c3cc4c(cc3CN3CC[C@H](C[C@@H]1O)[C@H]23)OCO4` [Dihydrolycorine] (compound dose: 10 uM): 0.961 ± 0.041 and 0.723 ± 0.022.
As to `C=C1C(=O)O[C@H]2[C@H]1CC/C(C)=C/CC[C@@]1(C)O[C@@H]21` [Parthenolide] (compound dose: 10 uM), the cell viability in the test with MDA-MB-231 [1] was determined as 0.933 ± 0.034. For the same compound, the kynurenine production in the test on MDA-MB-231 [2] came to 0.309 ± 0.064.
For `C[n+]1cccc(C(=O)[O-])c1` [Trigonelline hydrochloride] (compound dose: 10 uM), in that order: 0.913 and 0.906 ± 0.16.
The matching figures for `COC(=O)C1=CO[C@@H](O[C@@H]2O[C@H](CO)[C@@H](O)[C@H](O)[C@H]2O)[C@H]2[C@@H]1[C@H](O)C[C@]2(C)OC(C)=O` [Barlerin] (compound dose: 10 uM): 1.01 ± 0.02 and 0.884 ± 0.11.
With `CC1(C)CC[C@]2(C(=O)O[C@@H]3O[C@H](CO)[C@@H](O)[C@H](O)[C@H]3O)CC[C@]3(C)C(=CC[C@@H]4[C@@]5(C)CC[C@H](O[C@@H]6O[C@H](C(=O)O)[C@@H](O)[C@H](O)[C@H]6O)C(C)(C)[C@@H]5CC[C@]43C)[C@@H]2C1` [Chikusetsusaponin Iva] (compound dose: 10 uM), in the test with MDA-MB-231 [1], the cell viability was 0.986 ± 0.01. Also, in the test with MDA-MB-231 [2], the kynurenine production stood at 0.788 ± 0.14.
As for `C[C@H](CC[C@@H](O[C@@H]1O[C@H](CO[C@@H]2O[C@H](CO)[C@@H](O)[C@H](O)[C@H]2O)[C@@H](O)[C@H](O)[C@H]1O[C@@H]1O[C@H](CO)[C@@H](O)[C@H](O)[C@H]1O)C(C)(C)O)[C@H]1CC[C@@]2(C)[C@@H]3CC=C4[C@@H](CC[C@H](O[C@@H]5O[C@H](CO[C@@H]6O[C@H](CO)[C@@H](O)[C@H](O)[C@H]6O)[C@@H](O)[C@H](O)[C@H]5O)C4(C)C)[C@]3(C)[C@H](O)C[C@]12C` [Mogroside V] (compound dose: 10 uM), the cell viability with MDA-MB-231 [1] is 0.989 ± 0.021. For the same compound, in the test on MDA-MB-231 [2], the kynurenine production is 0.968 ± 0.19.
Consider `O=C(O)C1=CO[C@@H](O[C@@H]2O[C@H](CO)[C@@H](O)[C@H](O)[C@H]2O)[C@@H]2C(CO)=C[C@H](O)[C@H]12` [Deacetylasperulosidic acid] (compound dose: 10 uM), for which the cell viability in the test with MDA-MB-231 [1] was determined as 1.01 ± 0.024. Moreover, the kynurenine production with MDA-MB-231 [2] came out at 1.07 ± 0.041.
As to `C=C(C)[C@@H]1CC=C(CO)CC1` [(S)-(-)-Perillyl alcohol] (compound dose: 10 uM), the cell viability with MDA-MB-231 [1] is 0.984 ± 0.02. In addition, the kynurenine production in the test on MDA-MB-231 [2] was found to be 1.19 ± 0.25.
Regarding `C/C1=C\[C@H]2C(=O)[C@@H](C)C[C@]2(O)C(=O)/C(C)=C/[C@@H]2[C@H](CC1)C2(C)C` [jolkinol C] (compound dose: 10 uM), in the test with MDA-MB-231 [1], the cell viability is 1.07 ± 0.041. The kynurenine production with MDA-MB-231 [2] came to 0.868 ± 0.087.
In the case of `C[C@@H]1CC[C@@]2(OC1)O[C@H]1C[C@H]3[C@@H]4CC=C5C[C@@H](O)C[C@@H](O)[C@]5(C)[C@H]4CC[C@]3(C)[C@H]1[C@@H]2C` [Ruscogenin] (compound dose: 10 uM), the cell viability with MDA-MB-231 [1] was 1.01 ± 0.037. Further, in the test on MDA-MB-231 [2], the kynurenine production stood at 1.32 ± 0.2.
As for `C=C[C@]1(C)CC[C@@H](C(=C)C)C[C@H]1C(=C)C` [β-Elemene] (compound dose: 10 uM), the cell viability with MDA-MB-231 [1] amounted to 0.939 ± 0.071. Further, the kynurenine production in the test on MDA-MB-231 [2] came out at 0.8 ± 0.11.
